Source: PubChem BioAssay AID1851 (National Center for Advancing Translational Sciences (NCATS), 2009)
“And” between values parts separate entries of the source, which are not always exact repeats. Equal entries are not always repeated. Out of some 16,000 compounds screened, about 2,600 (16%) were called active. Inconclusive results (about 20%) are left out. Calls come from the whole dose curve; as a rule, active = well fitted curve in the direction sought with a large enough effect; inconclusive = small, poorly fitted or top-dose-only effect, or effect the other way; inactive = no such curve, though single readings can be large or run the other way. These entries were drawn from the full list. Some structures have more than one record in an assay (separate samples or runs), and their calls can disagree.

Biological target: Cytochrome P450 2D6 (Homo sapiens) (UniProt P10635)
Sequence (P10635 whole entry, looked up): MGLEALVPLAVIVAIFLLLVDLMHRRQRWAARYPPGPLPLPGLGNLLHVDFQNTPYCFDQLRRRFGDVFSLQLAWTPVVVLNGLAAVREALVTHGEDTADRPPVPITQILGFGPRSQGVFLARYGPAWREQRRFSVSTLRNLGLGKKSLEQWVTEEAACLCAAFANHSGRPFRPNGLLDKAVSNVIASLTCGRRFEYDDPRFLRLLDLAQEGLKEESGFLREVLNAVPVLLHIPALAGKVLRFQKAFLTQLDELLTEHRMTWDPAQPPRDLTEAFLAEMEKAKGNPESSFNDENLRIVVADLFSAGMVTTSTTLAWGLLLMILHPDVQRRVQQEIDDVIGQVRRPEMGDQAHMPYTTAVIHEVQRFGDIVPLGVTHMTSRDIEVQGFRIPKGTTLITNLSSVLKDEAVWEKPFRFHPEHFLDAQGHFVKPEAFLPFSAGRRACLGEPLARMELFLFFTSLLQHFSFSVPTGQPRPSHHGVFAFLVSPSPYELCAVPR
Experiment: Cytochrome panel assay with activity outcomes
Settings: recombinant CYP, pro-luciferin dealkylation, luminescence, p450-cyp2d6; series mostly up to 57.1 µM; activity, negative = inhibition: at the top concentration
% is set by controls: 0 for no effect and ±100 for the full control effect.

SMILES | AC50 | activity, negative = inhibition
CCOC(=O)c1cccc(C(=O)OCC)n1 |  | 16.1% (inactive)
CC(C)C(NC(=O)C1CCCCC1)C(=O)NCc1ccccn1 (centres undefined) |  | 18.3% (inactive)
Cc1ccc(S(=O)(=O)n2c3ccccc3c3nnc(C(=O)c4ccccc4)nc32)cc1 |  | -14.9% [at 11.4 µM] (inactive)
COc1ccc2nc(N3C(=O)CC(Cc4ccc(Cl)cc4)C3=O)sc2c1 (centres undefined) |  | -13.6% (inactive)
COc1cc2c3cc1Oc1c(OC)c(OC)cc4c1[C@@H](Cc1ccc(O)c(c1)Oc1ccc(cc1)C[C@@H]3N(C)CC2)CN(C)C4 |  | 2.38% [at 11.4 µM] (inactive)
CC(C)(C)NCC[C@@H](O)c1cc(C(F)(F)F)nc2c(C(F)(F)F)cccc12 | 0.316 µM (active) | 
COC(=O)N1CCC[C@@]2(CCN(C(=O)Nc3ccccc3)C2)C1 |  | 4.3% (inactive)
COc1cc(C2C(C(=O)OCCC#N)=C(C)NC3=C2S(=O)(=O)c2ccccc23)cc(OC)c1OC (centres undefined) |  | -6.84% (inactive)
Cc1c(NC(=O)CN2C(=O)C3C4C=CC(C4)C3C2=O)c(=O)n(-c2ccccc2)n1C (centres undefined) |  | -7.26% (inactive)
O=S(=O)(c1ccccc1)N1CCC[C@@]2(CCN(c3ccccc3)C2)C1 |  | -10.2% (inactive)
O=C(O)c1nn(-c2ccc(Cl)cc2)c2c1C(=O)c1ccccc1C2=O |  | -7.18% [at 11.4 µM] (inactive)
CCCCC1(C)OC(=O)C(=Cc2ccc(N(C)C)cc2)C(=O)O1 (centres undefined) |  | 0.664% (inactive)
COc1ccc(CNC(=O)c2cnc(C)cn2)cc1 |  | 5.7% (inactive)
COc1ccc(Cn2nnnc2C(c2ccccc2Cl)N2CCC(C(N)=O)CC2)cc1 (centres undefined) |  | -14.7% (inactive)
O=C(N/N=C/c1cccc(F)c1)c1csc2c1CCCC2 |  | -28.5% (inactive)
Cc1ccc(C(=O)N/C(=C/C=C/c2ccccc2)C(=O)NCc2ccco2)cc1 |  | 7.67% (inactive)
Cc1nc2ccc(S(=O)(=O)NC(CC(C)C)C(=O)O)cc2s1 (centres undefined) |  | 25.2% (inactive)
O=c1c(C=Nc2ccc(Oc3ccccc3)cc2)c[nH]n1-c1cccc(Cl)n1 |  | -11.3% (inactive)
Cc1cc(C)c(S(=O)(=O)N2CCCCC2)c(C)c1N(C)S(=O)(=O)c1ccccc1 |  | -13.5% (inactive)
O=c1c(-c2ccc(F)c(F)c2)nc2cncnc2n1C1CC1 |  | -0.558% (inactive)
N#CCCn1c(=O)c(-c2cccs2)nc2cnc(Nc3ccccc3)nc21 |  | 8.86% (inactive)
CC(=O)Nc1ccc(S(=O)(=O)NCC2CCC(C(=O)N3CCN(c4ccccn4)CC3)CC2)cc1 (centres undefined) |  | -15.8% (inactive)
COc1ccc(C2CC(=O)c3cnc(Nc4cc(C)cc(C)c4)nc3C2)cc1 (centres undefined) |  | -11.6% (inactive)
C[C@@H]1C[C@@H]2[C@H]3CCC4=CC(=O)C=C[C@]4(C)[C@]3(Cl)[C@@H](O)C[C@@]2(C)[C@@]1(O)C(=O)CO |  | 15% (inactive)

SMILES | AC50 | activity, negative = inhibition
CN1CC[C@@]2(CCCN(C(=O)c3cccn3C)C2)C1 |  | -2.76% (inactive)
CC[C@@H]1OC(=O)[C@H](C)[C@H](O[C@@H]2C[C@](C)(OC)[C@H](O)[C@H](C)O2)[C@H](C)[C@H](O[C@@H]2O[C@@H](C)C[C@@H](N(C)C)[C@@H]2O)[C@](C)(O)C[C@H](C)C(=O)[C@H](C)[C@H](O)[C@]1(C)O |  | 5.87% [at 25.6 µM] (inactive)
Cc1cccc(-n2c(Cn3nc(C)c([N+](=O)[O-])c3C)n[nH]c2=S)c1 |  | 3.45% (inactive)
CSc1nc(C)cc(SC(C(C)=O)C(=O)Nc2ccccc2)n1 (centres undefined) |  | -8.06% (inactive)
Cc1c2cnccc2c(C)c2c1c1ccccc1n2CCOC(=O)c1ccccc1 | 3.16 µM (active) | 
c1ccc(CCNc2nnnn2-c2ccccc2)cc1 |  | -16.8% (inactive)
CS(=O)(=O)N1CCC[C@@]2(CCN(C(=O)Nc3cccc(F)c3)C2)C1 |  | 5.14% (inactive)
COc1ccccc1CNc1ncncc1-c1ccccc1Cl | 2 µM (active) | 
C[C@]1(C2CCCC2)Cc2cc(OCC(=O)O)c(Cl)c(Cl)c2C1=O |  | 6.24% (inactive)
CCc1cccc2c(C=C(C#N)C#N)cn(CC(=O)N3CCCC3)c12 |  | 10.2% (inactive)
Cn1ncc(C#N)c1NC(=O)C1CC(c2ccc(Cl)cc2)=NO1 (centres undefined) | 3.98 µM (active) | 
N#Cc1cccc(-c2nc(NCc3ccccc3)c3ccccc3n2)c1 | 10 µM (active) | 
Fc1cccc(NC(=S)NCCCN2CCOCC2)c1 | 7.94 µM (active) | 
O=C(c1cc(Cl)c(=O)n(Cc2ccc(Cl)cc2)c1)N1CCOCC1 |  | -10.6% (inactive)
CN(Cc1ccco1)c1nc(-c2ccccc2C(F)(F)F)nc2ccccc12 | 7.94 µM (active) | 
CCOc1ccc(NC(=O)c2oc3ccccc3c2NC(=O)CC)cc1 |  | -24.9% (inactive)
CC[C@@]12CCCN3CCc4c(n(c5ccccc45)[C@](O)(C(=O)OC)C1)[C@H]32 | inactive and 251 nM (active) | 
O=C(Nn1cc(C(=O)N2CCN(c3ccccc3F)CC2)c2ccccc2c1=O)c1cnccn1 |  | -6.56% (inactive)
O=C(O)c1ccccc1C(=O)NNc1ccc(F)cc1 |  | 8.55% (inactive)
O=C(O)CCC/C=C\C[C@@H]1CO[C@H](C(F)(F)F)O[C@@H]1c1ccccc1O |  | -5.14% (inactive)
Cc1cc(C2(c3cc(C)c(O)c(C(=O)O)c3)OS(=O)(=O)c3ccccc32)cc(C(=O)O)c1O |  | 5.11% [at 11.4 µM] (inactive)
COC1(OC)N=C(NC(=O)Nc2ccccc2)C2(C#N)C(c3ccccc3)C12C#N (centres undefined) |  | 0.403% (inactive)
CN(/C=C/C(=O)C(F)(F)F)Cc1ccccc1 |  | 0.82% (inactive)
O=C(O)C(Cc1cccs1)C(=O)O |  | 21.5% [at 11.4 µM] (inactive)

SMILES | AC50 | activity, negative = inhibition
N=C(N)SCc1ccc(Cl)cc1Cl (tested in a mixture with another compound) | 3.16 µM (active) | 
CCOC(=O)C1=C(C)NC(=O)N[C@@H]1c1coc2cc(C)cc(C)c2c1=O |  | 0.866% [at 11.4 µM] (inactive)
N#CC1=C(SCC(N)=O)NC2=C(C(=O)c3ccccc32)C1c1ccc(Cl)cc1 (centres undefined) |  | -26.9% (inactive)
N#Cc1ccccc1-c1cncnc1NCc1cccnc1 |  | -4.85% (inactive)
COc1ccc([N+](=O)[O-])cc1NC(=O)CC(C)c1ccccc1 (centres undefined) | 11.2 µM (active) | 
CCOC(=O)c1[nH]c2ccc(Cl)cc2c1-c1ccccc1 |  | 7.26% (inactive)
Cn1c(CNC(=O)Nc2ccccc2)nnc1SCc1ccccc1 |  | -8.99% (inactive)
CSc1nncc(/C(C)=N\Nc2ccccc2)n1 |  | -6.12% (inactive)
CO[C@@]12C[C@@H](COC(=O)c3cncc(Br)c3)CN(C)[C@H]1Cc1cn(C)c3cccc2c13 | 39.8 nM (active) and 20 nM (active) | 
Oc1ccc(-c2[nH]ncc2-c2ccc(Cl)cc2)c(O)c1 | 8.91 µM (active) | 
Nc1nc(Sc2ccc([N+](=O)[O-])c3nonc23)c2[nH]cnc2n1 |  | 3.81% [at 11.4 µM] (inactive)
CCn1c(SCC(=O)NC2CCCCC2)nnc1-c1cc2cccc(OC)c2o1 |  | -23.6% (inactive)
CCOC(=O)c1c(-c2ccc(OC)cc2)csc1NC(=O)CCN1C(=O)c2ccccc2C1=O |  | -4.29% (inactive)
COc1ccc(S(=O)(=O)N2CCC(NC(=O)Nc3ccc(C)cc3)CC2)cc1 |  | -8.72% (inactive)
CC1(C)[C@@H]2CC[C@]1(CC(=O)O)[C@H](Cl)C2 |  | 6.22% [at 11.4 µM] (inactive)
O=C(Nc1cc(C(F)(F)F)ccc1N1CCCCC1)c1ccc(Br)o1 |  | 0.271% (inactive)
CCOC(=O)CNC(=O)c1cccnc1 |  | -11.1% (inactive)
O=C1CCCC2=C1C(c1ccc(Cl)cc1)C1C(=O)c3ccccc3C1=N2 (centres undefined) | 25.1 µM (active) | 
Cc1nc2cnc(N(C)C)nc2n(C2CC2)c1=O |  | -4.46% (inactive)
O=C(N/N=C/c1c(Nc2cccc(C(F)(F)F)c2)nc2ccccn2c1=O)c1ccccc1 |  | -3.29% (inactive)
C=C(C)COc1ccc(-c2n[nH]c(C)c2-c2ccc(OC)cc2)c(O)c1 |  | -87.9% (inactive)
CC(C)CC(=O)Nc1ccc2c(c1)oc1ccccc12 |  | -15.8% (inactive)
CC(=O)NCCNc1ncnc2ccc(-c3ccccc3Cl)cc12 | 15.8 µM (active) | 
O=C1NC(=O)C(c2ccccc2[N+](=O)[O-])=C1Nc1ccc(O)c(Cl)c1 |  | 2.19% (inactive)

SMILES | AC50 | activity, negative = inhibition
CCCC(C(=O)Nc1nccs1)c1ccccc1 (centres undefined) | 25.1 µM (active) | 
Cc1cc(NS(=O)(=O)c2ccc(NC(=O)CN3C(=O)c4ccccc4C3=O)cc2)nc(C)n1 |  | -5.29% (inactive)
COc1cc(/C=N\NC(=O)C2C(=O)NCC2c2ccccc2)cc(OC)c1O (centres undefined) |  | 0.0367% (inactive)
COc1ccccc1C(=O)O/N=C1/CCCc2c1ccc(OC)c2[N+](=O)[O-] |  | 3.73% (inactive)
COc1ccc(NC(=O)CSc2nnc(Cc3cccn3C)n2CCc2ccccc2)c(OC)c1 | 3.98 µM (active) | 
CC(C)c1ccc(CN(C(=O)C2COc3ccccc3O2)C2CCS(=O)(=O)C2)cc1 (centres undefined) | 14.1 µM (active) | 
CC(=O)c1[nH]c(C)c(C(C)=O)c1C |  | -1.55% (inactive)
COc1ccc(CNC(C)(C)C)cc1Cl |  | -20.5% (inactive)
NC(=O)c1ccc(NC(=O)C2CCCO2)cc1 (centres undefined) |  | -1.89% (inactive)
COCCN(C(=O)C(C)C)c1nnc(-c2ccc(C)cc2)s1 |  | 20.1% (inactive)
CC(C)CN1CCCC2(CCN(S(=O)(=O)c3ccccc3)CC2)C1 |  | -2.15% (inactive)
COc1cc(N)c(Cl)cc1C(=O)OCCCN1CCCCC1 | 0.126 µM (active) | 
CS(=O)(=O)N1CCC2(CCCN(C(=O)Nc3cccc(F)c3)C2)CC1 |  | -4.34% (inactive)
CN1CCN(c2ccnc(-c3ccc(N(C)C)cc3)n2)CC1 |  | -12.6% (inactive)
O=C(c1cnccn1)N1CCC2(CCCN(Cc3nccs3)C2)CC1 | 7.94 µM (active) | 
NC(N)=N[C@H](CCC(=O)O)C(=O)O |  | 0.897% (inactive)
O=C(Nc1ccc([N+](=O)[O-])cc1Cl)c1cc(Cl)ccc1O | 31.6 µM (active) and inactive | 
Cc1cc(N)c2ccccc2[n+]1CCCCCCCCCC[n+]1c(C)cc(N)c2ccccc21 | 10 µM (active) and 15.8 µM (active) | 
CCOc1cc2[nH]c(=S)n(CCCC(=O)NCc3ccco3)c(=O)c2cc1OCC |  | 18.8% (inactive)
COc1ccccc1NC(=O)c1cnc2n(c1=O)CCS2 |  | -6.14% (inactive)
C=CCNC(=O)c1csc(-c2ccccc2)n1 |  | 17.1% (inactive)
O=C(O)[C@H]([C@H]1NCCS1)N1Cc2ccccc2C1 |  | 5.75% [at 11.4 µM] (inactive)
